About 83,000 compounds went through this panel and 20% of them were active in at least one assay; those are over-represented in the sample as a whole.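 48-hour exposure, single concentration, 96-well plates; percent growth endpoint where 0 means no net growth. Active: below 10.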 A number with no mark means an inactive call. The source made the active and inactive calls.
Key:
Test in all cases: NCI-60 one-dose screen, 48 h (100 = growth as untreated, 0 = no growth, -100 = all killed)
Conditions in all cases: 10 µM unless noted
[1] = tested on: HCT-15 colon
[2] = tested on: HT29 colon
[3] = tested on: SNB-75 CNS
[4] = tested on: SNB-19 CNS
[5] = tested on: U251 CNS
[6] = tested on: PC-3 prostate
[7] = tested on: SK-MEL-5 melanoma
[8] = tested on: UACC-62 melanoma
[9] = tested on: LOX IMVI melanoma
[10] = tested on: SK-MEL-28 melanoma

Structure (SMILES) | growth [1] | growth [2] | growth [3] | growth [4] | growth [5] | growth [6] | growth [7] | growth [8] | growth [9] | growth [10]
O=C(O)CCCn1c(SCc2c(Cl)cccc2Cl)nc2ccsc2c1=O | 30.7% | 4.21% (active) | -13.8% (active) | 31% | 18.1% | 14.5% | 16.8% | 28.3% | 28% | 57.6%
CC(CN)[C@@H]1CC[C@]2(CO)CC[C@]3(C)[C@H](CC[C@@H]4[C@@]5(C)CCC(N)C(C)(C)[C@@H]5CC[C@]43C)[C@@H]12 (stereo not given in full) | -75.4% (active) | -85.9% (active) | 52.2% | 5.3% (active) | -88.4% (active) | -76.2% (active) | 57.5% | 104% | -72.1% (active) | -39.8% (active)
CC1(C)O[C@H]2OC3CCC(=O)CC3(O)[C@H]2O1 (stereo not given in full) | 111% | 98.6% | 95.1% | 107% | 96.5% | 82% | 98.8% | 107% | 96.7% | 120%
O=C(N=Nc1c(O)[nH]c2ccccc12)Nc1ccc(Cl)cc1 | 87.3% | 93.5% | 101% | 89.3% | 100% | 89.8% | 90.7% | 75.7% | 86.5% | 91.5%
COC(=O)C1=C(C(=O)Nc2cccnc2)C2OC1(C(Cc1ccccc1)Oc1ccccc1)C1OC21 (stereo not given) | 14.4% | 59.1% | 88.7% | 102% | 101% | 69.6% | 107% | 69.7% | 80.7% | -75.4% (active)
CCOC(=O)C1=C(C)N=C2SC=C(c3ccccc3)N2[C@H]1c1cn[nH]c1-c1ccc(Cl)cc1 | 24.6% | 36.8% | 73.8% | 59.2% | 31.2% | 34.7% | 49.7% | 36.2% | 5.54% (active) | 75.2%
COc1cc(/C=C2\C(=O)N(c3c(Cl)cccc3Cl)c3ccccc32)cc(OC)c1OCCCCCCn1c2ccccc2c(=O)c2ccccc21 | 108% | 103% | 73.6% | 98.4% | 103% | 87.1% | 96.1% | 93.3% | 98.4% | 99%
Cc1ccccc1CNc1c2ccccc2nc2ccccc12 | 14.6% | 8.87% (active) | 45.3% | 27.1% | 21.3% | 25.6% | 33.9% | 46.7% | 9.12% (active) | 58.3%
CNCc1cccc2c1OCCOCCN(C)C(=O)CN(C)S(=O)(=O)c1ccc(cc1)-c1cnc(N)c(n1)C(=O)N2 | 66.3% | 11.6% | -19.2% (active) | 25.5% | -62.3% (active) | 57.9% | 55.4% | 4.98% (active) | 10.3% | -85.8% (active)
O=C1c2cc3c(cc2-c2c1c1ccc(Cl)cc1c(=O)n2C[C@H](O)CO)OCO3 | 4.59% (active) | 0.971% (active) | -9.59% (active) | 14.1% | 0.379% (active) | 6.95% (active) | -96.6% (active) | -62% (active) | -31.9% (active) | -6.11% (active)
CCCCCCNc1nc(NCCCCCC)c2[nH]c(NCCCCCC)nc2n1 | 88.1% | 36.6% | -8.09% (active) | 89.8% | -32.8% (active) | 18.7% | 78.1% | 81.2% | 1.23% (active) | 98.2%

Reference: PubChem BioAssay (NCI)
